Sampled rows, rich in hits. Any-hit rate of the full collection: about 2.2%.
miR-122 sensor – blocks miR-122 activity in Huh7 sensor cells | Huh7 miR-122 Renilla luciferase sensor, 48 h; neutral wells = 0, positive control = 100 | activation (reporter increase), % at 12.5 µM | 340,000 compounds, 0.3% hits;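 active = mean replicate activation score at least 90 and every replicate individually at or above 90; inconclusive = only one of the two criteria met; inactive = neither criterion met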;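 note: higher luciferase means less miR-122 activity so hits act as miR-122 inhibitors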
Statin myotox sup – suppressors of simvastatin-induced myotoxicity in C2C12 myotubes; ATP luminescence, 48 h; scaled: DMSO 0, geranylgeraniol control 100; rescue of ATP level, % at 7.49 µM; 330,000 compounds, 0.78% hits;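 active = mean ATP rescue above about 67%, or every replicate alone reaching that limit, limit read from the data, passing the limit was not always enough; inconclusive = no clear call, values can overlap the other calls; inactive = mean under the limit and some replicate under it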;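 note: myotubes were challenged with 10 µM simvastatin during compound exposure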
PGC1a acetyl inh – modulators of PGC1a acetylation | U2OS PGC1a acetylation, AlphaScreen anti-acetyl-lysine; with virally co-expressed GCN5 acetyltransferase | inhibition, % at 15.6 µM | 350,000 compounds, 0.17% hits | AID 651687;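 active = every replicate shows inhibition of at least 40%; inconclusive = mean inhibition at least 40% but some replicate below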;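 note: 0% = neutral control wells and 100% = positive control wells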
PvdQ inh – P. aeruginosa PvdQ acylase inhibition; purified PvdQ acylase, fluorescence plate reader; inhibition, % at 10 µM; 340,000 compounds, 0.063% hits; in the data active = inhibition above about 30%, passing the limit was not always enough; inconclusive = no clear call, values can overlap the other calls;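 note: 0% = vehicle neutral wells and 100% = reference inhibitor wells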
DENV2 CPE rescue – DENV2-induced cell death inhibition; 350,000 compounds, 1.7% hits; DENV2-infected cells, cytopathic effect rescue, plate reader; AID 651640; CPE inhibition, % at 9.99 µM; in the data active = CPE inhibition above about 20%, passing the limit was not always enough; inconclusive = no clear call, values can overlap the other calls; tested in BHK-21 cells;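 note: 0% = median of neutral control wells and 100% = median of positive control wells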
Numbers without * were called inactive; ? = inconclusive; / = no result given; [ ] = dose if it differs, or a comment.

SMILES	miR-122 sensor	Statin myotox sup	PGC1a acetyl inh	PvdQ inh	DENV2 CPE rescue
COc1ccc(S(=O)(=O)Nc2ccc3c(c2)C(=O)N([C@H](C)CO)C[C@@H](C)[C@@H](CN(C)Cc2ccc4c(c2)OCO4)OCCCC[C@@H](C)O3)cc1	-10[16.7 µM]	-47	-27	/	21*
CCCN1[C@@H]2Cn3c(ccc(C4=CCCC4)c3=O)[C@H]1[C@@H](C(=O)N(C)C)[C@@H]2CO	3[16.7 µM]	-18	8	/	0
C[C@@H]1CN([C@@H](C)CO)C(=O)c2cc(NS(=O)(=O)c3cccs3)ccc2O[C@@H](C)CCCCO[C@H]1CN(C)S(=O)(=O)c1cn(C)cn1	2[16.7 µM]	-20	-8	/	31*
CCOc1ccccc1NS(=O)(=O)c1ccc(-c2cnc(C3CC3)o2)cc1	127*	-52	-17	1	-4
C[C@@H]1CN([C@@H](C)CO)C(=O)Cc2cc(NC(=O)c3ccncc3)ccc2O[C@@H]1CN(C)C(=O)NC1CCCCC1	3[16.7 µM]	8	-1	/	-4
CCOC(=O)CN(C(=O)CSc1nnc2c(n1)[nH]c1ccc(F)cc12)c1ccccc1	/	121*	-11	-4	/
Cc1ccc(S(=O)(=O)N2CCN(C(=O)COC(=O)c3cc(C)oc3C)CC2)cc1	-2	98*	21	-6	/
O=[N+]([O-])c1ccc(/C=N/N2CCCCC2)cc1	-6	-8	16	-18	33*
CN1[C@@H]2c3ccc(-c4ccccc4)c(=O)n3C[C@@H]2[C@@H](CO)[C@@H]1C(=O)NCCc1ccccc1	/	11	/	/	-7
COc1ccc(N=Cc2c(O)c3ccccc3n2C(C)=O)cc1	6	5	8	4	-12
COc1ccccc1NC(=O)N[C@@H]1CC[C@H](CC(=O)N[C@H](C)c2ccccc2)O[C@@H]1CO	/	15	-2	/	-2
CCCN(C)C[C@H]1OCc2cn(nn2)CCCC(=O)N([C@@H](C)CO)C[C@H]1C	-4[16.7 µM]	-14	-5	/	3
CN(Cc1ccccc1Cl)C(=O)C1CC(=O)N(c2ccc3c(c2)OCCO3)C1 (centres undefined)	-1	0	-8	14	2
COC(=O)C(C)Sc1nc2c(cnn2-c2ccc(C)cc2)c(=O)[nH]1 (centres undefined)	-5	106*	-10	-2	/
O=C(Nc1cc(F)ccc1F)N1CC(=O)N2[C@H](CO)[C@@H](c3ccc(-c4ccccc4)cc3)[C@H]2C1	/	/	-7	/	?
CN(C)C(=O)C[C@H]1C[C@H]2c3cc(NC(=O)CC4CC4)ccc3O[C@H]2[C@@H](CO)O1	-1[16.7 µM]	2	4	/	-1
C[C@@H]1CN([C@@H](C)CO)C(=O)Cc2cc(NC(=O)Nc3ccc(F)cc3)ccc2O[C@H]1CN(C)Cc1ccc2c(c1)OCO2	-8[16.7 µM]	1	-8	/	9
Cc1ccccc1OCCCC(=O)Nc1ccccc1C(F)(F)F	-3	3	-11	-12	/
C[C@@H]1CCCCO[C@H](CN(C)C(=O)c2ccccc2)[C@@H](C)CN([C@H](C)CO)C(=O)c2cc(NC(=O)Nc3ccc(F)cc3)ccc2O1	-1[16.7 µM]	/	-4	/	32*
Cc1ccccc1-c1ccccc1[C@H]1[C@@H](C#N)N(C(=O)c2ccc(F)cc2)[C@H]1CO	/	/	13	/	4
Cc1cc(O)cc(=O)n1-c1cccc(F)c1	/	/	/	/	1
CC(=O)c1sc(NC(=O)c2cc(=O)c3ccccc3o2)nc1C	-3	0	/	-13	5
O=c1cc(CSc2nnc(-c3ccccc3)o2)c2ccccc2[nH]1	-7	2	7	-3	76*
Cc1csc2nc(CNC(=O)c3cccc(C(F)(F)F)c3)cn12	13	109*	-3	-13	/
Cc1ccc2nc3n(c(=O)c2c1)-c1ccc(Cl)cc1C(=O)NC3CC(C)C (centres undefined)	/	/	/	/	77*
SMILES	miR-122 sensor	Statin myotox sup	PGC1a acetyl inh	PvdQ inh	DENV2 CPE rescue
O=C(CCc1ccccc1)NNC(=O)Nc1ccccc1	-4	/	3	-17	-2
CC(C)NC(=O)N(C)C[C@@H]1Oc2ccc(NC(=O)C3CCCCC3)cc2CC(=O)N([C@H](C)CO)C[C@H]1C	2[16.7 µM]	-17	/	/	?
Cc1cc(C(=O)O/N=C(\N)c2ccc(C(C)(C)C)cc2)no1	1	/	0	/	65*
Cc1cc(NC(=O)c2cc([N+](=O)[O-])cc([N+](=O)[O-])c2C)no1	/	/	-14	88*	0
CC(=O)Nc1cccc(Nc2nc(-c3ccccc3F)nc3ccccc23)c1	-2	106*	-38	0	1
COc1ccc2c3c(n(C)c2c1)[C@H](CO)N(Cc1ccccc1)CC31CN(C(=O)Nc2cccc(F)c2)C1	/	/	/	/	2
CCCNC(=O)N1[C@H](CO)[C@H](c2ccc(C#Cc3cccc(F)c3)cc2)[C@@H]1C#N	/	/	-7	/	19
